Data from PubChem BioAssay (NCATS).
Inconclusive results are not listed. Activity calls are given as the source filed them. The call rests on the fitted dose curve; in most records, active means well fitted inhibition curve with a large enough effect; inconclusive means small, poorly fitted or top-dose-only effect; inactive means no such curve, though single readings can be large or run the other way.

Each molecule was assayed against Cytochrome P450 3A4 (Homo sapiens) (UniProt P08684) (assay: qHTS Assay for Inhibitors and Substrates of Cytochrome P450 3A4 (AID 884; further: nearly all actives have a fitted effect of over 50% in size)). Conditions: recombinant CYP3A4, Luciferin-PPXE luminescence; series mostly up to 57.1 µM; activity change, negative = inhibition: at the top concentration.
Outline: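 Luminescent readout of luciferin produced by CYP3A4 (20 nM) dealkylation of Luciferin-PPXE, 25 uM (its KM). NADPH-driven reaction ran 60 min at RT after 10 min compound preincubation; data scaled to 57 uM ketoconazole as 100% inhibition.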
On the % scale 0 is the no-effect control and ±100 the full control effect; potency means the concentration at half of the fitted maximal effect.

Sequence of Cytochrome P450 3A4 (Homo sapiens) (P08684 whole entry, looked up): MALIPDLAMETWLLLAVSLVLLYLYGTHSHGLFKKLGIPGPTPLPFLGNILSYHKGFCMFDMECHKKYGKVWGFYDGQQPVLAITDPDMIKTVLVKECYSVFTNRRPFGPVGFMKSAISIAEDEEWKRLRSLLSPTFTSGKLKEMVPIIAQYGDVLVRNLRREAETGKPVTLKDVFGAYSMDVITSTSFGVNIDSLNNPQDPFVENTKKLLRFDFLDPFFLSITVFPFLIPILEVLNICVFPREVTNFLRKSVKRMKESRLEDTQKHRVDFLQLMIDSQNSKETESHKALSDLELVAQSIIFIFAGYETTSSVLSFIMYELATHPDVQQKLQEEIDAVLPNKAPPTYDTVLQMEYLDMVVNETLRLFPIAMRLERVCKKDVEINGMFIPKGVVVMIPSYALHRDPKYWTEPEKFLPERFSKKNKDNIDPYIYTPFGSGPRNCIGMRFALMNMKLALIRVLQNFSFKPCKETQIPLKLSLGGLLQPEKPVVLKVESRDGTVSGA

| Structure (SMILES) | activity change, negative = inhibition | Potency |
| --- | --- | --- |
| CC(=O)Oc1ccc(/C=C/C(=O)CC2OC(Oc3cc(OC(C)=O)c4c(c3)O[C@@H](c3ccc(OC(C)=O)cc3)CC4=O)C(OC(C)=O)C(OC(C)=O)C2OC(C)=O)cc1 (some centres undefined) | -22.6% (inactive) | – |
| COc1cc(/C=C/C(=O)N2CCCCC2=O)cc(OC)c1OC | -22% (inactive) | – |
| COC(=O)[C@@H]1C[C@@]2(O)[C@@H](O)[C@@H](O)[C@@H](O)C[C@H]2N1Cc1ccc(-c2ccccc2)cc1 | -15.1% (inactive) | – |
| CCC1=C2CC[C@H]3C(=O)N(c4ccccc4)C(=O)[C@H]3[C@H]2[C@@]2(C)C(=NCC(=O)OC)OC(=O)N2C1=O | – | 15.8 µM (active) |
| CN1CCN(C(=O)c2nc3ccc(Cl)cc3[nH]2)CC1 | -19% (inactive) | – |
| NC(=O)NCC1CC1 | -15.7% (inactive) | – |
| CC(=O)c1ccsc1B(O)O | -20.8% (inactive) | – |
| Cc1ccc(B(O)O)cc1 | -24.1% (inactive) | – |
| N#Cc1ccc(C23CC4(C2)[C@H](CN(Cc2ccc(-c5ccccc5)cc2)[C@@H]4c2ccccc2)C3c2ccc(C(F)(F)F)cc2)cc1 (some centres undefined) | -25% (inactive) | – |
| O=C(O)c1cc(-c2ccco2)nc2ccccc12 | -26.4% (inactive) | – |
| COC(=O)c1ccc(C23CC4(C2)[C@H](CN(Cc2ccc(-c5ccccc5)cc2)[C@@H]4c2ccccc2)C3c2ccccc2)cc1 (some centres undefined) | -26.6% (inactive) | – |
| CCC1=C2CC[C@H]3C(=O)NC(=O)[C@H]3[C@H]2[C@@]2(C)C(=NCC(=O)OC)OC(=O)N2C1=O | -14.8% (inactive) | – |
| Cn1c(=O)c(C(=O)COC(=O)c2cc(-c3ccccc3)nc3ccccc23)c(N)n(Cc2ccccc2)c1=O | -23.5% (inactive) | – |
| CC12C=C(/C=C/CCc3ccco3)C(C)(C1)C(CCc1ccco1)CC2=O (centres undefined) | -9.62% [at 11.4 µM] (inactive) | – |
